Source: PubChem (Sanford-Burnham Center for Chemical Genomics)
CYP2C9 inh = human CYP2C9 inhibition. P11712. CYP2C9 Supersomes, luciferin-H conversion, luminescence. inhibition, % at 5 µM. 96,000 compounds, 20% hits. AID 777;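 active means blocking of liver enzyme CYP2C9 beyond about 50% at 5 µM, limit read from the data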
CYP2C9 activ = CYP2C9 (human) activation | recombinant CYP2C9, luciferin-H conversion, luminescence; active compounds read high; factor 1 = untreated enzyme, 0 = blocked | activation factor at 5 µM | 96,000 compounds, 1.4% hits;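 active means activation factor of 2 or more for CYP2C9 at a 5 µM dose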
CYP2C19 inhib = inhibitors of human CYP2C19; P33261; CYP2C19 Supersomes, luciferin-H EGE luminescence, 30 min; inhibition, % at 5 µM; 96,000 compounds, 21% hits;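 active means CYP2C19 inhibition above a set limit at 5 µM in the primary screen, cut at about 50% in these data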
Target sequence (P33261 whole entry, looked up): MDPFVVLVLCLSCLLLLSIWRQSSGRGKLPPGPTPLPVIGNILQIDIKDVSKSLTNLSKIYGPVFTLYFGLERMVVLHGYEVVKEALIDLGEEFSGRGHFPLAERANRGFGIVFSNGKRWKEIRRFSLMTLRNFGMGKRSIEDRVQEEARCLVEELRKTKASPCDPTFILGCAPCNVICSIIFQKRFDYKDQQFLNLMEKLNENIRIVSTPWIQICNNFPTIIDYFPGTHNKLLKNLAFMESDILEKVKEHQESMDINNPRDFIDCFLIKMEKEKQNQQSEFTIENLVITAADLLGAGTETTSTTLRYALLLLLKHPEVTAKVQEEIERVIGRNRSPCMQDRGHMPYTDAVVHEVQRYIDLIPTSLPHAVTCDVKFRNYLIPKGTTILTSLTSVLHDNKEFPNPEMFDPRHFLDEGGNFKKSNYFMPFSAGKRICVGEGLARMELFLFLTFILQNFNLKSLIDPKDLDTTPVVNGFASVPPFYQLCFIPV
CYP2C19 act = cytochrome P450 2C19 (human) activation | P33261 | recombinant CYP2C19, luciferin-H EGE luminescence; active compounds read high; 0 = fully inhibited enzyme, 1 = untreated enzyme | AID 1025 | activation factor at 5 µM | 96,000 tested, under 10 active;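 active means activation factor of at least 2 at 5 µM in the primary screen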
Of the large screens only hits and unclear results are named; the others gave an inactive call. This is a sample that favours compounds with a hit; in the whole collection about 31% have one here.

COc1ccc(NC(=O)c2cc(C3CC3)on2)c(OC)c1	CYP2C9 activ 2.9
COC(=O)C(NC=O)C(O)(Cc1ccccc1)C(F)(F)F (stereo unspecified)	CYP2C19 inhib 56.7
COC(=O)c1cc2c(s1)-c1ccccc1OC2	CYP2C19 inhib 65
CCN(CC(=O)Nc1ccc2c(c1)OCCO2)S(=O)(=O)c1ccc(C)cc1	CYP2C9 inh 75.6
Cn1c(C(=O)NCc2ccccc2)cc2oc3ccccc3c21	CYP2C9 inh 90.9, CYP2C19 inhib 52.2
CC1CN(Cc2ccc(C#N)cc2Cl)CC(C)O1 (stereo unspecified)	none
O=C(c1cccn2c(=O)c3cc4ccccc4cc3nc12)N1CCN(c2ccccc2)CC1	none
COC(=O)c1ccccc1NC(=O)c1ccc(COc2cccc3ccccc23)o1	CYP2C9 inh 58
Nc1nc(SCC(=O)NCc2ccccc2)n[nH]1	none
CCOC(=O)C1CCCN(C(=O)c2cc3nc(-c4ccc5c(c4)OCO5)cc(C(F)(F)F)n3n2)C1 (stereo unspecified)	CYP2C9 inh 56
COc1cc(C(=O)n2nc(C)cc2C)ccc1O	none
Cc1ccccc1OCC(=O)N/N=C1\CCOc2c(C)cccc21	none
O=C(Nc1cnc2ccccc2c1)c1ccncc1	CYP2C9 inh 70.5, CYP2C19 inhib 85.9
COc1ccc(Cn2c(CCC(=O)Nc3ccc(CC#N)cc3)nc3cccnc32)cc1	none
CCCCCOc1ccc(CSC(=N)N)cc1[N+](=O)[O-]	none
CN1CCN(S(=O)(=O)c2ccc(=O)[nH]c2)CC1	none
COC(=O)c1cn(NC(=O)c2cccc(N(C)C)c2)c(=O)c2ccccc12	none
COc1ccc(C2C3=C(CCCC3=O)Nc3nc(C(F)(F)F)nn32)c(OC)c1OC (stereo unspecified)	none
Cc1ccc(CNC(=O)c2c(C)cc(=O)oc2C)cc1	CYP2C9 inh 50.9
Cn1c(SCCCC(=O)c2ccc(Br)cc2)nnc1-c1ccncc1	CYP2C9 inh 93, CYP2C19 inhib 75
COc1ccccc1OCc1ccc(C(=O)NC(C)(C)C)o1	none
COc1cccc(CNC(=O)CCn2c(=O)oc3ccccc32)c1	CYP2C19 inhib 58
COc1ccc(S(=O)(=O)NCc2csc(C)n2)cc1	none
O=C(COc1ccccc1Cl)Nc1ccc(Cl)cn1	none
CCn1c(SCC(=O)NCc2cccs2)nnc1-c1cccs1	none
CCOC(=O)N1CCC2(CC1)C(C(=O)C13CC4CC(CC(C4)C1)C3)C2(C#N)C#N (stereo unspecified)	CYP2C9 inh 52, CYP2C19 inhib 67
CCS(=O)(=O)c1ccc2oc(SCC(=O)NC3CCCC(C)C3C)nc2c1 (stereo unspecified)	CYP2C19 inhib 52
O=C(Nc1ccccc1C(=O)N1CCCCCC1)c1cccc(S(=O)(=O)N2CCOCC2)c1	none
COC(=O)c1ccccc1NC(=O)CN(C)S(=O)(=O)c1cc(C)ccc1OC	CYP2C9 inh 67, CYP2C19 inhib 94
O=C(c1ccccc1)c1nn(-c2ccc(Cl)cc2)cc1C(=O)c1cc2ccccc2oc1=O	CYP2C9 inh 67.2
CCn1c(=O)cc(OCC(=O)N2CCCC2)c2ccccc21	none
CCOC(=O)c1c(-c2ccccc2)csc1NC(=O)CSc1nnnn1C	CYP2C9 inh 79.5
Cc1noc(C)c1C(=O)Nc1sc(C)c(-c2ccccc2)c1C#N	CYP2C9 inh 76, CYP2C19 inhib 62
CC(NC(=O)Nc1ccc(F)cc1F)c1ccncc1 (stereo unspecified)	CYP2C19 inhib 80
COC(=O)c1ccc(NC(=S)NCCc2cccc(C)c2)cc1	CYP2C9 inh 79.4, CYP2C19 inhib 76.6
COc1ccc(C(=O)NCCc2nnc(SCC(=O)Nc3ccc(Br)cc3)n2C)cc1	CYP2C9 inh 65.3
COc1ccc(-n2cnnc2SCC(=O)c2cc(C)n(Cc3cccs3)c2C)cc1	CYP2C9 inh 76, CYP2C19 inhib 99
CSc1cccc(NS(=O)(=O)c2ccccc2)c1	CYP2C9 inh 66
O=C(Nc1cccc(F)c1)C1CC(=O)N(c2ccc(Cl)cc2)C1 (stereo unspecified)	CYP2C9 inh 71, CYP2C19 inhib 88
COc1ccc(CCNC(=O)NC(C(F)(F)F)C(F)(F)F)cc1OC	none
CCOc1ccccc1NC(=O)N1CCCC1C(=O)Nc1ccc(NC(C)=O)cc1 (stereo unspecified)	none
CCOC(=O)C1Cn2c(nc3c(c2=O)C2(CCCC2)Cc2ccccc2-3)S1 (stereo unspecified)	CYP2C19 inhib 62
O=C(c1cccs1)c1no[n+]([O-])c1C(=O)c1cccs1	none
COCCNC(=O)c1onc(CSc2cc(C)cc(C)c2)c1C(=O)O	none
O=C(c1ccccc1Oc1nnnn1-c1ccccc1)N1CCOCC1	none
Cc1cc(-c2nnco2)c(C)n1-c1ccc(F)cc1	CYP2C19 inhib 58
COC(=O)c1ccccc1NC(=O)CN(CCc1ccccc1)S(C)(=O)=O	CYP2C19 inhib 52.5
CCc1ccccc1NC(=O)c1cc(-c2cccc(O)c2)on1	CYP2C9 activ 4.8
O=c1sc(N2CCN(c3ccccc3F)CC2)nc2ccsc12	none
COC(=O)c1ccccc1NC(=O)CN(c1cc(OC)ccc1OC)S(C)(=O)=O	CYP2C9 inh 97.7, CYP2C19 inhib 90.7
CCOC(=O)/C(C#N)=C(\N)C(C)C(=O)Nc1ccccn1 (stereo unspecified)	none
CCc1nc(SCC(=O)Nc2nccs2)c2oc3ccccc3c2n1	CYP2C9 inh 75.7
CCCCc1ccc(C2C(C#N)=C(N)SC(N)=C2C#N)s1	CYP2C9 inh 98.9, CYP2C19 inhib 67.8
CC(C)(C)n1nnnc1CN(Cc1ccco1)Cc1cc2cc3c(cc2[nH]c1=O)OCO3	none
Cc1cc(-c2cc(N)n(-c3ccccc3)n2)c(C)n1C1CCCC1	none
Cc1ccccc1Sc1c(C#N)c(-c2ccccc2)nn1C	none
COc1ccc(N(C(=O)Cn2nnc3ccccc32)C(C(=O)NCc2ccco2)c2cccnc2)cc1 (stereo unspecified)	CYP2C19 inhib 78.0
O=C(O)CCCNS(=O)(=O)c1cccs1	none
COC(=O)N1CCN(c2ccc(C(C)=O)cc2)CC1	none
c1coc(-c2nc3nc4ccccc4nc3n2-c2ccc3c(c2)OCCO3)c1	CYP2C9 inh 64
CCOC(=O)C1CCCN(C(=O)c2ccc(CNc3c(N4CCC(C)CC4)c(=O)c3=O)cc2)C1 (stereo unspecified)	CYP2C9 inh 55
O=C(NCc1cccnc1)c1cnc2sccn2c1=O	none
COC(=O)c1nc(NC(=O)C(C)(C)C)n[nH]1	none
CCOC(=O)c1[nH]c2cc(OC)c(OC)cc2c1NC(=O)CN1CCN(c2ccc(OC)cc2)C(C)C1 (stereo unspecified)	none
NC(=O)c1nsc(C(=O)N(CC(=O)NCc2ccc3c(c2)OCO3)C2CCCC2)c1N	none
COc1ccc(C2C3=C(CC(C)(C)CC3=O)Nc3n[nH]c(C)c32)cc1 (stereo unspecified)	none
Cc1nc2nc(-c3ccc(Cl)cc3)[nH]n2c(=O)c1C	none
COCCn1c(SCc2nc3sc(C(=O)OC)c(C)c3c(=O)[nH]2)nc2ccccc21	CYP2C9 inh 91, CYP2C19 inhib 74
Cc1ccc(C(=O)Oc2ccccc2N2C(=O)C3CCCCC3C2=O)cc1 (stereo unspecified)	none
